The list is not random: actives were taken first. Their share in the collection is about 1.5%.
Sa RN4220 lethal – S. aureus RN4220 growth inhibition; inhibition, % (no concentration beside the values); AID 1259311; 330,000 compounds, 0.33% hits; OD600, 16 h; in the data active = inhibition above about 85%;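 note: plate controls were untreated cells for no effect and reference antibiotic for full effect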
PriA SSB inh – inhibitors of Klebsiella pneumoniae PriA binding to SSB C-terminal tail; AlphaScreen SSBct-PriA binding, biotinylated peptide; 430,000 compounds, 0.6% hits; inhibition, % at 33 µM; in the data active = inhibition mostly above about 37%, no sharp cut-off; inactive = mostly below about 20%;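 note: plate controls were negative control peptide for no effect and reference peptide for full effect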
CCHF vOTU inh – blocks the CCHF virus ovarian tumor domain protease; 370,000 compounds, 0.55% hits; inhibition, % at 11.5 µM; CCHFV vOTU protease, Pep-AMC fluorescence; AID 651958; in the data active = inhibition above about 30%; note: 0% = vehicle wells with enzyme and 100% = no enzyme wells
Sa ugtP lethal – kills S. aureus RN4220 lacking UgtP; AID 1259309; growth inhibition, % (test concentration not listed); 330,000 compounds, 0.54% hits; S. aureus RN4220 ugtP deletion, OD600 growth, 16 h; in the data active = growth inhibition above about 68%;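 note: plate controls were untreated wells for no effect and antibiotic for full effect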
VHR inh abs – inhibitors of human VHR1 phosphatase (DUSP3); recombinant VHR phosphatase, pNPP absorbance; inhibition, % at 13.3 µM; 290,000 compounds, 0.52% hits; AID 1654; in the data active = inhibition above about 50%
Target sequence (P51452 whole entry, looked up): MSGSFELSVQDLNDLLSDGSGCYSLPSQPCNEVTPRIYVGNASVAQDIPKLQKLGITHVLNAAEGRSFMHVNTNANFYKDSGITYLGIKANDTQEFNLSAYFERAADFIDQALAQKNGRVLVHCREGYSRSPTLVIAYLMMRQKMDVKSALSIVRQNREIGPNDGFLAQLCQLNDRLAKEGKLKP
Starred values were filed as active, the others as inactive.

For O=C(Nc1nc(-c2ccccc2)c(C(=O)c2ccccc2)s1)c1ccc(Cl)s1 the results were PriA SSB inh -2.
For CC(C)(C)c1ccc(S(=O)(=O)NCc2ccc(C(=O)N3CCCC3)cc2)cc1 the results were Sa RN4220 lethal 4, PriA SSB inh -6, CCHF vOTU inh 2, Sa ugtP lethal 5 and VHR inh abs 14.
Screening NC(N)=NN=Cc1ccc(OCc2ccc(Cl)cc2Cl)cc1 returned Sa RN4220 lethal 100*, PriA SSB inh 21 and Sa ugtP lethal 101*.
For COc1ncccc1C(=O)Nc1ccccc1-c1ccc(=O)n(C)n1 the results were PriA SSB inh -8.
Screening O=C1c2ccccc2-c2c1nc1ccccc1[n+]2[O-] returned PriA SSB inh 10.
Cc1cc2cc(CNC(=S)NC(C)(C)C)ccc2[nH]1 was read as PriA SSB inh 51.
Screening CC(NS(=O)(=O)C=Cc1ccccc1)c1ccccc1 (centres undefined) returned Sa RN4220 lethal 9 and Sa ugtP lethal -2.
For O=[N+]([O-])c1ccc(N2CCCC2)cc1N1CCN(c2ccccc2)CC1 the results were PriA SSB inh 84*.
CCCCCCNC(=O)c1cccc(-c2ccc(C)c3ccccc23)n1 was read as Sa RN4220 lethal -4, PriA SSB inh -22, CCHF vOTU inh 8, Sa ugtP lethal 90* and VHR inh abs 15.
`COc1ccc(-c2cnc(C(=O)Nc3ccccc3Cl)o2)cc1` gave PriA SSB inh -6.
Screening O=C(NCC(F)(F)F)c1cc(C2CCN(C(=O)Cn3ccc4ccccc43)CC2)[nH]n1 returned PriA SSB inh -6.
For CCOC(=O)OC(C)OC(=O)C1N2C(=O)C(NC(=O)C(N)c3ccccc3)C2SC1(C)C (centres undefined) the results were Sa RN4220 lethal 101* and Sa ugtP lethal 100*.
COc1ccc(-c2ccc3c(c2)C2CC3CCN2C(=O)C(C)(C)C)cc1 (centres undefined) was read as Sa RN4220 lethal -1, PriA SSB inh -2, CCHF vOTU inh 4 and Sa ugtP lethal 19.
`CC(=O)c1ccccc1N(C(=O)c1ccco1)C(C(=O)NC1CCCC1)c1ccc(C)cc1` (centres undefined) gave Sa RN4220 lethal 0, PriA SSB inh 1, CCHF vOTU inh 8, Sa ugtP lethal 3 and VHR inh abs 51*.
`O=C(Nc1ccccc1-c1ccccc1)C1CCN(c2cc(-n3cncn3)ncn2)CC1` gave PriA SSB inh 1.
Screening COc1cccc2sc(N3CC(OC(=O)Cc4cccs4)C3)nc12 returned PriA SSB inh 3.
For CCCCC(CC)C(=O)Nc1ccc(C)c(O)c1 (centres undefined) the results were Sa RN4220 lethal 0, PriA SSB inh -21, CCHF vOTU inh 0, Sa ugtP lethal -3 and VHR inh abs 53*.
O=C(Cc1cccc2ccccc12)NCC1(O)CCCC1 was read as PriA SSB inh -12.
Screening Cc1ccc(OC2CCCN(C(=O)C3CC(=O)N(C4CCOCC4)C3)C2)nn1 (centres undefined) returned PriA SSB inh -10.
Cc1cccc(Cn2nc(-c3ccc(Br)cc3)ccc2=O)c1 was read as PriA SSB inh -8.
For CC(=O)OCC1=C(C(=O)O)N2C(=O)C(NC(=O)c3ccc(F)cc3)C2SC1 (centres undefined) the results were Sa RN4220 lethal 100*, PriA SSB inh 2, CCHF vOTU inh 4, Sa ugtP lethal 100* and VHR inh abs 13.
O=C(NCCN1CCOCC1)C1CC(=O)N(c2ccc(F)cc2)C1 (centres undefined) was read as Sa RN4220 lethal 0, PriA SSB inh -2, CCHF vOTU inh 2, Sa ugtP lethal -7 and VHR inh abs 20.
Cc1csc(C(C#N)C(=O)c2cc3ccccc3o2)n1 (centres undefined) was read as Sa RN4220 lethal 84*, PriA SSB inh 8, CCHF vOTU inh 14, Sa ugtP lethal 79 and VHR inh abs 28.
CCSc1ccc(C(=O)Nc2nccs2)cc1 was read as PriA SSB inh 64*.
`O=C(Cn1nnc2ccccc21)N1CCc2ncncc2C1` gave PriA SSB inh -7.
`Cn1cc(-c2cccs2)nc1CCNC(=O)c1ccccc1C(F)(F)F` gave PriA SSB inh 8.
For C=CCNC(=O)c1cn(CC)c2cc(N3CCN(C(=O)c4ccco4)CC3)c(F)cc2c1=O the results were Sa RN4220 lethal 94*, PriA SSB inh -4, CCHF vOTU inh -35, Sa ugtP lethal 98* and VHR inh abs -4.
For Nc1ccc(N(c2ccccc2)c2ccc(N)cc2)cc1 the results were Sa RN4220 lethal 1, PriA SSB inh 42*, CCHF vOTU inh 0, Sa ugtP lethal -1 and VHR inh abs 35.
CC(C)c1ccc2c(c1)C1(NN=C(c3ccccc3)S1)C(=O)N2 (centres undefined) was read as Sa RN4220 lethal 94*, PriA SSB inh 5, CCHF vOTU inh 3, Sa ugtP lethal 98* and VHR inh abs 13.
Screening O=C(/C=C/c1cccc(Cl)c1)c1ccc([N+](=O)[O-])o1 returned PriA SSB inh -3 and CCHF vOTU inh 9.
CCCCCCCCN1C(=O)[C@@H](CC(=O)NCCCOCCCC)C[C@@]2(C(=O)OC)C1=C[C@H](C1CCCC1)O[C@@H]2C was read as CCHF vOTU inh 8.
COc1ccccc1/C=C/C1=[N+](C)c2ccccc2C1(C)C was read as PriA SSB inh -4.
COc1ccc(CNC(=O)C2CCCN(c3nc4ccccc4o3)C2)c(OC)c1 (centres undefined) was read as Sa RN4220 lethal 3, PriA SSB inh -9, Sa ugtP lethal 7 and VHR inh abs 53*.
Screening COc1cccc(C(=O)NCC(c2ccsc2)N2CCCCCC2)c1OC (centres undefined) returned PriA SSB inh 9.
`Cc1ccc(CNC(=O)c2ccc(N3CCc4ccccc43)c([N+](=O)[O-])c2)cc1` gave Sa RN4220 lethal 2, PriA SSB inh 66*, CCHF vOTU inh 10, Sa ugtP lethal 2 and VHR inh abs 24.
Screening Nc1n[nH]c(-c2ccccn2)n1 returned PriA SSB inh 49.
Screening COc1cc(Cc2cc(N)nc(N)n2)cc(OC)c1OC returned Sa RN4220 lethal 98*, PriA SSB inh -22, CCHF vOTU inh -1, Sa ugtP lethal 100* and VHR inh abs 24.
For CC1=C(C(=O)O)N2C(=O)C(NC(=O)c3c(F)cccc3F)C2SC1 (centres undefined) the results were Sa RN4220 lethal 6, PriA SSB inh -6, CCHF vOTU inh -3 and Sa ugtP lethal 6.
Screening COc1ccc(CN2C(=O)C(CC(=O)NCCCN(C)C)CC(C(=O)N3CCOCC3)=C2C)cc1 (centres undefined) returned CCHF vOTU inh 0.
`O=C(Nc1ccc(Cl)cc1C(=O)O)c1ccc2c(c1)C(=O)N(Cc1ccco1)C2=O` gave Sa RN4220 lethal 66, PriA SSB inh -22, CCHF vOTU inh 4, Sa ugtP lethal 100* and VHR inh abs -11.
For COCc1ccc(O)c2ncccc12 the results were Sa RN4220 lethal 98*, PriA SSB inh 94*, CCHF vOTU inh -4, Sa ugtP lethal 98* and VHR inh abs 8.
